From PubChem BioAssay (EPA / NIEHS) come the findings set out here.

Structures are written as SMILES. Results filed as inconclusive are left out. Activity calls are given as the source filed them. Rule for the calls, unless noted: active = hit-call score of the fitted dose curve at least 0.9, where 1 is the maximum; inactive = score below 0.9.

Read-out in assay [1]: Human Leukocyte Antigen - DR isotype (HLADR), HLA-DRA (gene 3122)
Nature of the assay: BSK_3C_HLADR: BioMAP Diversity Plus: 3C Assay for Human Leukocyte Antigen - DR isotype (HLADR) Biomarker Activity (AID 2283019).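 For outcome: ELISA of cell-surface HLA-DR on HUVEC 24 h after dosing.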 The conditions noted are these: primary human endothelial cells (HUVEC); actives raise or lower the signal. In outline:
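Primary human umbilical vein endothelial cells (3C system) were dosed with compound and cell-surface HLA-DR was quantified by ELISA at 24 h. Activity was fitted bidirectionally against DMSO as negative control and baseline.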

Read-out in assay [2]: Vascular endothelial growth factor receptor 2 (Homo sapiens) (UniProt P35968)
Briefly: BSK_4H_VEGFRII: BioMAP Diversity Plus: 4H Assay for Vascular endothelial growth factor receptor 2 (VEGFR2) Biomarker Activity (AID 2283031). The conditions noted are these: primary human endothelial cells (HUVEC); actives raise or lower the signal. A digest of the protocol: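 Primary human umbilical vein endothelial cells in the BioMAP 4H system were dosed with test chemical, and 24 h later VEGFRII was measured by ELISA. Activity was fitted bidirectionally against DMSO as negative control and baseline.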

Read-out in assay [3]: Interleukin-8 (IL8), CXCL8 (gene 3576)
Briefly: BSK_CASM3C_IL8: BioMAP Diversity Plus: CASM3C Assay for Interleukin-8 (IL8) Biomarker Activity (AID 2283042).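 Note: IL-8 protein level quantified by ELISA.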 The conditions noted are these: primary human coronary artery smooth muscle cells; actives raise or lower the signal.

Read-out in assay [4]: Monokine induced gamma interferon (MIG), CXCL9 (gene 4283)
Briefly: BSK_CASM3C_MIG: BioMAP Diversity Plus: CASM3C Assay for Monokine induced gamma interferon (MIG) Biomarker Activity (AID 2283048).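 Note: MIG protein level measured by ELISA.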 Conditions: primary human coronary artery smooth muscle cells; actives raise or lower the signal.

Read-out in assay [5]: Urokinase-type plasminogen activator receptor (uPAR), PLAUR (gene 5329)
Nature of the assay: BSK_CASM3C_uPAR: BioMAP Diversity Plus: CASM3C Assay for Urokinase-type plasminogen activator receptor (uPAR) Biomarker Activity (AID 2283054).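 Note: cell-surface uPAR protein level quantified by ELISA.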 Conditions: primary human coronary artery smooth muscle cells; actives raise or lower the signal.

Read-out in assay [6]: Tissue Factor, F3 (gene 2152)
Nature of the assay: BSK_LPS_TissueFactor: BioMAP Diversity Plus: LPS Assay for Tissue Factor Biomarker Activity (AID 2283084). Conditions: primary human HUVEC with PBMC; actives raise or lower the signal. In outline:
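Human umbilical vein endothelial cells co-cultured with peripheral blood mononuclear cells were dosed and stimulated with LPS. Cell-surface CD142 was quantified by ELISA at 24 h. Activity was fitted bidirectionally against DMSO baseline.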

Read-out in assay [7]: Vascular cell adhesion molecule 1 (VCAM1), VCAM1 (gene 7412)
Briefly: BSK_LPS_VCAM1: BioMAP Diversity Plus: LPS Assay for Vascular cell adhesion molecule 1 (VCAM1) Biomarker Activity (AID 2283086). The conditions noted are these: primary human HUVEC with PBMC; actives raise or lower the signal. In outline:
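VCAM-1 quantified by ELISA in an LPS-activated co-culture of human endothelial cells and peripheral blood mononuclear cells, read 24 h post-treatment. Fitted in both directions versus DMSO; parallel SRB staining flags overt cytotoxicity.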

Read-out in assay [8]: CD40, CD40 (gene 958)
Nature of the assay: BSK_SAg_CD40: BioMAP Diversity Plus: SAg Assay for CD40 Biomarker Activity (AID 2283088). Conditions: primary human HUVEC with PBMC; actives raise or lower the signal. In outline:
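Human umbilical vein endothelial cells co-cultured with PBMC; CD40 levels measured by ELISA with fluorescence read-out 24 h after chemical dosing. Gain or loss of signal fitted bidirectionally against DMSO baseline.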

Read-out in assay [9]: Interleukin-8 (IL8), CXCL8 (gene 3576)
Briefly: BSK_SAg_IL8: BioMAP Diversity Plus: SAg Assay for Interleukin-8 (IL8) Biomarker Activity (AID 2283094). Conditions: primary human HUVEC with PBMC; actives raise or lower the signal. In outline: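 ELISA readout of IL-8 from a superantigen-activated endothelial/PBMC primary human co-culture, taken 24 h post-dosing and fitted in both directions against DMSO; parallel SRB total-protein staining flags overt cytotoxicity.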

Assay [10] can be described thus: BSK_SAg_SRB: Viability Assessment in the BioMAP Diversity Plus: SAg Assay (AID 2283096).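 Note: cells read one day after compound addition; hits may be either gain or loss of signal compared with DMSO.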 The conditions noted are these: primary human HUVEC with PBMC. A digest of the protocol:
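This overt-cytotoxicity endpoint quantifies protein in human endothelial/PBMC co-cultures at 24 h using SRB absorbance (560 nm) after trichloroacetic acid fixation. Values reflect signal change from the DMSO negative control, fitted bidirectionally.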

The nature of assay [11]: BSK_BT_PBMCCytotoxicity: PBMC Cytotoxicity Assessment in the BioMAP Diversity Plus: BT Assay (AID 2284225).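 Note: PBMC viability measured by Alamar Blue dye reduction fluorescence.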 The conditions noted are these: primary human B cells with PBMC. In outline: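 Viability by Alamar Blue reduction (6 h, ex/em 546/580 nm) after 90 h culture of SEB/TSST-1-activated PBMC (20 ng/mL each) given compound 1 h before activation. DMSO served as baseline for curve fitting.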

Read-out in assay [12]: Secreted IgG (sIgG), gene 3500
Briefly: BSK_BT_sIgG: BioMAP Diversity Plus: BT Assay for Secreted IgG (sIgG) Biomarker Activity (AID 2284226). The conditions noted are these: primary human B cells with PBMC. A digest of the protocol: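 ELISA quantitation of secreted IgG from human B cells co-cultured with PBMC, sampled 24 h post-dosing. Values fitted relative to DMSO vehicle as baseline, positive fitting direction.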

Assay [13] can be described thus: BSK_BT_Bcell_Proliferation: Viability Assessment in the BioMAP Diversity Plus: BT Assay for B cell Proliferation (AID 2284227). Conditions: primary human B cells with PBMC. A digest of the protocol: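 SRB-based protein staining (0.1% SRB after 10% TCA fixation, 560 nm) quantifies proliferation in human B cells co-cultured with PBMC, 72 h post-dosing, with signal gain scored relative to DMSO negative control.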

Read-out in assay [14]: Interleukin 17A (IL17A), IL17A (gene 3605)
Nature of the assay: BSK_BT_xIL17A: BioMAP Diversity Plus: BT Assay for Interleukin 17A (IL17A) Biomarker Activity (AID 2284229). The conditions noted are these: primary human B cells with PBMC. In outline: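 B cells co-cultured with PBMC were exposed to test chemicals, and secreted IL-17A was quantified 24 h after dosing by Luminex xMAP bead immunoassay. Activity was fitted in the gain direction against DMSO as baseline.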

Read-out in assay [15]: Collagen III, COL3A1 (gene 1281)
Nature of the assay: BSK_MyoF_CollagenIII: BioMAP Diversity Plus: MyoF Assay for Collagen III Biomarker Activity (AID 2284239). The conditions noted are these: primary human lung fibroblasts. In outline: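 Human lung fibroblasts were dosed with chemicals and, 24 hours later, collagen III was measured by ELISA. Activity was fitted in the positive direction against the DMSO negative-control baseline.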

Read-out in assay [16]: Interleukin 2 (IL2), IL2 (gene 3558)
Briefly: BSK_BT_xIL2: BioMAP Diversity Plus: BT Assay for Interleukin 2 (IL2) Biomarker Activity (AID 2284245). Conditions: primary human B cells with PBMC. A digest of the protocol:
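Secreted IL-2 was read by Luminex xMAP from B cells co-cultured with PBMC (human primary) 24 h post-dosing; activity was analysed as gain of signal relative to DMSO vehicle.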

Read-out in assay [17]: Collagen IV, COL4A1 (gene 1282)
Nature of the assay: BSK_MyoF_CollagenIV: BioMAP Diversity Plus: MyoF Assay for Collagen IV Biomarker Activity (AID 2284247). The conditions noted are these: primary human lung fibroblasts. In outline:
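Collagen IV quantified by ELISA in human lung fibroblast cultures 24 h after chemical treatment, with DMSO as baseline. Parallel SRB staining (0.1% SRB after TCA fixation, 560 nm) flags overt cytotoxicity.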

Read-out in assay [18]: Plasminogen activator inhibitor-1 (PAI1), SERPINE1 (gene 5054)
Briefly: BSK_MyoF_PAI1: BioMAP Diversity Plus: MyoF Assay for Plasminogen activator inhibitor-1 (PAI1) Biomarker Activity (AID 2284256).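 For outcome: PAI-1 protein level measured by ELISA in fibroblast cultures; PAI-1 read 24 h after compound addition.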 The conditions noted are these: primary human lung fibroblasts. In outline: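 ELISA read-out of PAI-1 from primary human lung fibroblast cultures 24 h after dosing; gain-of-signal fit versus DMSO control.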

Read-out in assay [19]: Matrix Metallopeptidase 1 (MMP1), MMP1 (gene 4312)
Nature of the assay: BSK_MyoF_MMP1: BioMAP Diversity Plus: MyoF Assay for Matrix Metallopeptidase 1 (MMP1) Biomarker Activity (AID 2284268). The conditions noted are these: primary human lung fibroblasts. In outline:
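ELISA readout of MMP1 in primary human lung fibroblast cultures, 24 h post-dosing. Gain of signal versus DMSO vehicle control defines activity. Parallel SRB staining (0.1% after 10% TCA fixation, 560 nm) flags overt cytotoxicity.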

Assay [20] addresses Estrogen receptor (Homo sapiens) (UniProt P03372). Nature of the assay: ATG_ERa_TRANS: Attagene TRANS-FACTORIAL HepG2 Assay for human Estrogen Receptor alpha (ERa) (AID 2282970; active = hit-call score of the fitted dose curve at least 0.9, where 1 is the maximum). The conditions noted are these: HepG2 Attagene TRANS ERa GAL4 reporter, mRNA. A digest of the protocol: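 One of 30 multiplexed endpoints from a HepG2 TRANS system, this one reports ERa-Gal4-driven reporter mRNA. Transcripts were quantified 24 hours post-dosing by fluorescent RT-PCR and capillary electrophoresis, with activity scored as induction over DMSO.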

Chain of Estrogen receptor (Homo sapiens) (P03372 whole entry, looked up, the tested form may be a part): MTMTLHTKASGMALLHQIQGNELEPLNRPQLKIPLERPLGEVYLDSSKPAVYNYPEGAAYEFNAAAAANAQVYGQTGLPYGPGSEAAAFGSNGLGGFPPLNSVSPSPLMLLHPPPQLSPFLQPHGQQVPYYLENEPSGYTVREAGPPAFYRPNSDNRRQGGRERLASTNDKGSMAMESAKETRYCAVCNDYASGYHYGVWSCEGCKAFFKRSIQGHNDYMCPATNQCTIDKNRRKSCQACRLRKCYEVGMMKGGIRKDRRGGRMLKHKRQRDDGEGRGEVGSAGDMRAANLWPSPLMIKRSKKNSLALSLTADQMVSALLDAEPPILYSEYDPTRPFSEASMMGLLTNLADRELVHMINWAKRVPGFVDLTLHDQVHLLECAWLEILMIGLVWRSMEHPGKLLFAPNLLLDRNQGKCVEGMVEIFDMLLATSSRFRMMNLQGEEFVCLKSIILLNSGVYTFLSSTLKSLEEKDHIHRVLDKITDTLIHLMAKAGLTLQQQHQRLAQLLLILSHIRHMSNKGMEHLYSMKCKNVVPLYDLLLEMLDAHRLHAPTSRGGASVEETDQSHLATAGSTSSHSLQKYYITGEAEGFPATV

As to `O=P1(NCCCl)OCCCN1CCCl` (centres undefined), the outcome in assay [1], in [2], in assay [3], in assay [4], in assay [5] and in [6] was inactive. In addition, the outcome in assay [7], in assay [8], in [9], in assay [10], in assay [11] and in [12] was inactive. Moreover, the result in assay [13], in assay [14], in assay [15], in [16], in [17] and in [18] was inactive. In assay [19], the outcome was inactive.

In the case of `CC(C)(C)C(=O)CCl`, the molecule was classed as inactive in assay [20], in assay [2], in assay [5], in [6], in assay [8] and in assay [9]. In addition, the outcome in [10], in [13], in [14], in assay [15], in assay [16] and in [17] was inactive. Moreover, in assay [19], the outcome was inactive. The half-maximal activity concentration (AC50) in [1] was 20 µM (active); in assay [4], 20 µM (active); in assay [7], 24.3 µM (active); in assay [11], 12.9 µM (active); in [12] it was 8.03 µM (active); in assay [18] it was 32.9 µM (active).

For `c1ccc(Nc2ccc3ccccc3c2)cc1`, the half-maximal activity concentration (AC50) in assay [20] is 4.65 µM (active); in assay [1] it was 31.1 µM (active); in assay [12] it was 31.5 µM (active); in assay [13], 27.2 µM (active); in [14], 20 µM (active); in assay [15], 20 µM (active). Besides, the half-maximal activity concentration (AC50) was 20 µM (active) in [16] and 31.6 µM (active) in assay [18]. Besides, the outcome in assay [2], in [3], in assay [4], in [5], in assay [6] and in assay [7] was inactive. Besides, the result in assay [8], in assay [9], in assay [10], in [11], in [17] and in assay [19] was inactive.

As for `N#CCNCC#N`, in assay [20], the result was inactive.
